Data on 99 compounds can be found in PubChem BioAssay AID1345082 (National Center for Advancing Translational Sciences (NCATS), 2018).

The structures appear in SMILES notation. Hit rate of the full screen: of about 94,000 compounds, about 4,000 (4.3%) were called active. A call without a number means that no potency is given here. About 29% were inconclusive and are not listed. Calls follow the shape of the dose curve; as a rule, active = well fitted inhibition curve with a large enough effect; inconclusive = small, poorly fitted or top-dose-only effect; inactive = no such curve, though single readings can be large or run the other way. The sample as a whole holds a higher share of actives than the screen did.
Potency is read from the fitted curve at half-maximal effect.

This assay in a line: Cytotoxic Profiling in NIH 3T3 Cell Line of Diverse Libraries Using Quantitative High-Throughput Screening. Also: nearly all actives have a fitted effect of over 55% in size. To be noted: NIH 3T3 viability, CellTiter-Glo ATP luminescence, 48-72 h; series mostly up to 96.7 µM. The procedure, abridged: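 Viability of NIH 3T3 cells after 48 or 72 hr compound treatment at 37 °C was assessed by CellTiter-Glo, with luminescence imaged following a 10 min room-temperature step.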
On the technique in general: In ATP-based viability assays light output follows the ATP content of the culture.
For the compound `COc1ccccc1N1CCN(C(=O)C2CCCN(C(=O)c3ccccc3)CCC(=O)NCC2)CC1` (centres undefined), the Potency entry was “inactive”.

Take `O=C(c1cn2cc(Cl)ccc2n1)N1CCc2nc(-c3ccccc3)[nH]c2C1`: the Potency entry was “inactive”.

Regarding `O=C(C1CCN(Cc2ccccc2-c2ccccc2F)CC1)N1CCC(c2ccccc2)CC1`, the Potency is 31.6 µM (active).

For `CNC(=O)c1cc(C2CC2)nc2onc(C3CCN(C(=O)Cc4ccc(OC)cc4)CC3)c12`, the Potency entry was “inactive”.

For `O=C(NC1CCN(c2cc(-c3ccccc3)[nH]n2)CC1)c1cccs1`, the Potency result was “inactive”.

With `O=C(C1CCCCC1)N1CCCC(n2cc(-c3nc(-c4ccccc4)no3)nn2)C1` (centres undefined), the Potency result was “inactive”.

On to `Cc1cc(C(=O)N[C@H](C)c2c(-c3ccc(F)cc3)noc2C(=O)O)nn1C`, for which the Potency entry was “inactive”.

For `O=C1CC(c2ccccc2)N(Cc2cn[nH]c2-c2ccc(F)cc2)CCCCCN1` (centres undefined), the Potency was 39.8 µM (active).

As for `CN(c1ccccc1)c1cc(=O)c2ccnc(Nc3cccc([S+](C)(=O)[O-])c3)c2o1`, the Potency is 8.91 µM (active).

On to `Cc1ccc(-c2cc3c(=O)n(CCNC(=O)Cc4c[nH]c5ccccc45)ccn3n2)cc1C`, for which the Potency entry was “inactive”.

Take `Cc1noc(C)c1CC(=O)NCC12CCC=C1N(Cc1ccccc1)C(=O)CC2` (centres undefined): the Potency entry was “inactive”.

As for `COc1cncc(-c2cccc(COc3ccc4c(cnn4CC[S+](C)(=O)[O-])c3)c2)c1`, the Potency was 56.2 µM (active).

Turning to `COCCNC(=O)c1nc(-c2cc(Cl)cc(Cl)c2)c2ccccn12`, the Potency result is “inactive”.

With `COCc1nc(CCNC(=O)Cc2c(C)noc2C)no1`, the Potency result is “inactive”.

Turning to `COc1cc(C)c(CN2CCN3C(=O)CNC(=O)C3C2)cc1C(C)C` (centres undefined), the Potency result was “inactive”.

On to `Cc1ccc(-c2ccc3nnc(CNC(=O)c4ccncc4)n3n2)cc1C`, for which the Potency entry was “inactive”.

For `O=C(NCCc1noc(-c2ccccc2)n1)C1CC1`, the Potency entry is “inactive”.

Consider `O=C1c2c(nc(COc3ccccc3)n2Cc2ccccc2)NCCN1Cc1cccc(Cl)c1`, for which the Potency is 28.2 µM (active).

On to `O=C1NC(=NC2CCCCC2)C2(CCN([S+](=O)([O-])c3ccccc3)C2)N1c1cccnc1` (centres undefined), for which the Potency result was “inactive”.

Regarding `Cc1cc(C)n(CCCN(C)C(=O)C2C3C(=O)N(CCC(C)C)C[C@@]34C=C[C@@H]2O4)n1` (some centres undefined), the Potency entry was “inactive”.

As to `CCc1cc(=O)n(CC(=O)Nc2cccc(C(C)=O)c2)c(-c2ccccc2)n1`, the Potency was 35.5 µM (active).

Take `COc1ccc(-c2cccc(C(=O)N3CCN(C(=O)c4ccc(Cl)nc4)CC3)c2)nn1`: the Potency entry was “inactive”.

For the compound `O=C(NC[C@H]1O[C@H](Cc2cc(-c3ccccc3)on2)CC[C@@H]1O)C1CCC1`, the Potency result is “inactive”.

On to `O=C1CC2(CCN(C(=O)C3CCN(C(=O)Cc4ccc(F)cc4)CC3)CC2)Oc2ccccc2N1`, for which the Potency entry was “inactive”.

For the compound `O=C(Cc1ccc(F)cc1)NC1CCN(c2nc3ncccc3o2)C1` (centres undefined), the Potency entry is “inactive”.

Consider `O=C1NCc2ccccc2CC12CCN(Cc1ccc(O)cc1)CC2`, for which the Potency result is “inactive”.

For the compound `O=C(Nc1cccc(F)c1)c1cc2n(n1)CC(c1ccc(Cl)cc1)OC2` (centres undefined), the Potency entry was “inactive”.

In the case of `CCn1cnnc1CC1CCN(C(=O)C2CCN(Cc3nc(-c4cccc(C)c4)oc3C)CC2)CC1`, the Potency result is “inactive”.

As to `CNC(=O)CCN(C)c1nccc(-c2ccc(C)nc2C)n1`, the Potency entry is “inactive”.

For `CCn1ccc(C(=O)N2C[C@@H]3CCCN4CCC[C@@H]([C@H]34)[C@H]2CCCC(=O)Nc2ccccc2)n1`, the Potency entry was “inactive”.

Consider `O=Cc1ccccc1-c1ccc(O)cc1`, for which the Potency is 79.4 µM (active).

In the case of `COc1cc(-c2noc(-c3nc(-c4ccc5c(c4)OCO5)no3)n2)cc(OC)c1OC`, the Potency entry is “inactive”.

On to `COc1ccc(S(=O)(=O)NCCc2noc(-c3ccncc3)n2)cc1`, for which the Potency result was “inactive”.

With `CN(CCc1ccccn1)[C@H]1[C@@H]2OC[C@@H](O2)[C@@H](NC(=O)Nc2ccc(F)cc2)[C@@H]1O`, the Potency entry was “inactive”.

With `Cc1nn(-c2ccccc2)c2c1C(C(C)C)N(C1CCN(C(=O)c3ccc(Cl)nc3)CC1)C2=O` (centres undefined), the Potency result was “inactive”.

In the case of `COc1ccccc1Nc1ccnc(N2CCC(N[S+](=O)([O-])c3cccs3)CC2)n1`, the Potency is 31.6 µM (active).

With `Cc1ccc2c(n1)N(C)[C@H](CO)CCN(Cc1cccc(Cl)c1)C2`, the Potency result was “inactive”.

As for `COc1ccc(-c2ccccc2C(=O)N2CCC(NC(=O)Cc3ccc(F)cc3)CC2)nn1`, the Potency entry is “inactive”.

In the case of `CC[C@H]1CN(S(C)(=O)=O)CC[C@H]1CC(=O)NCc1ccco1`, the Potency entry was “inactive”.

Turning to `Nc1nc(CCCNC(=O)C2NCCc3[nH]cnc32)cs1` (centres undefined), the Potency result is “inactive”.

Turning to `Cc1cc(C(=O)NCC(C)C)c2c(C3CCNC3)noc2n1` (centres undefined), the Potency result was “inactive”.

Turning to `COC(=O)c1ccc(CN2C(=O)[C@@H]3C[C@@H](O)CN3C3(CN(Cc4cccc(F)c4)C3)C2=O)cc1`, the Potency entry is “inactive”.

For `O=C(c1nc(-c2cccnc2)c2cnccn12)N1CCN(c2ncccn2)CC1`, the Potency result was “inactive”.

Regarding `CS(=O)(=O)N1Cc2ccccc2CC2(CCN(Cc3ccncc3)C2)C1` (centres undefined), the Potency entry was “inactive”.

In the case of `CN(C)Cc1cn(C[C@H]2C[C@@H](NS(=O)(=O)c3ccccc3)[C@H](O)[C@@H]2O)nn1`, the Potency result is “inactive”.

Take `CCOc1ccccc1CN1CCc2nc(N3CCN(C)CC3)[nH]c(=O)c2CC1`: the Potency entry was “inactive”.

In the case of `O=C(CCCc1ccccc1)Nc1ccnn1C1CCN(C(=O)CCn2cncn2)CC1`, the Potency result is “inactive”.

Regarding `CN1CC(=O)N(C2CCCNCC2)Cc2c1ncnc2N1CCCC(F)C1` (centres undefined), the Potency entry is “inactive”.

In the case of `CC(C)c1ccccc1NC(=O)Cn1cccc1-c1nc(-c2ccccc2)no1`, the Potency result is “inactive”.

Consider `COCCNC(=O)[C@@H]1CCC[C@@H](NCc2ccc(F)cc2)CN(C)C(=O)C1`, for which the Potency entry is “inactive”.

For `O=C(NCc1ccncc1)c1csc(N2CCN(c3ccccc3F)CC2)n1`, the Potency entry is “inactive”.

As to `O=C(c1ccccn1)N1CCn2c(nnc2C2CCCNC2)C1` (centres undefined), the Potency entry is “inactive”.

For the compound `COc1ccc(NC(=O)Cn2ccn3nc(-c4ccc(F)cc4)c(CO)c3c2=O)cc1OC`, the Potency entry was “inactive”.

With `O=C1Nc2ccccc2CC12CCN2Cc1cncs1` (centres undefined), the Potency entry is “inactive”.

On to `Cc1nc(C)c(C(=O)N2CCC(Oc3ccccc3-c3nc(-c4ccccc4)no3)C2)s1` (centres undefined), for which the Potency was 39.8 µM (active).

On to `O=C(Cn1nc2c(cc1=O)CCCC2)NCc1cccc(F)c1`, for which the Potency entry was “inactive”.

Turning to `COc1cccc(C(=O)N2CCC(c3nn(-c4ccccc4)c(=O)[nH]3)CC2)c1`, the Potency result was “inactive”.

On to `CC(=O)N1CCC(N[C@H]2C[C@@H](Cc3cc(CN(C)c4ccccc4)on3)C2(C)C)CC1`, for which the Potency is 89.1 µM (active).

Turning to `CCn1cc(Cl)c(C(=O)N2CCCn3cc(-c4ccccc4)nc32)n1`, the Potency result was “inactive”.

Regarding `Cc1oc(-c2cccs2)nc1CN1CCOC(Cc2ccccc2)C1` (centres undefined), the Potency entry is “inactive”.

`CC1=C[C@@H](CNC(C)C)[C@H](C(C)C)C[C@H]1Cc1nnc(-c2ccc(N(C)C)cc2)o1`: the Potency is 31.6 µM (active).

`C=CCC1(C(=O)O)CCCN(Cc2cn[nH]c2C(=O)O)C1` (centres undefined): the Potency result is “inactive”.

`COc1ccc(-c2ccc3ncc(Nc4cc(F)cc(N5CCOCC5)c4)n3n2)cn1`: the Potency entry was “inactive”.

On to `CCCCn1ccnc1C1CCCN(C(=O)c2ccccc2-c2ncn[nH]2)C1` (centres undefined), for which the Potency entry was “inactive”.

On to `CC(C)NC(=O)C1CCC(=O)N1C1CCN(C(=O)C2CCCCC2)CC1` (centres undefined), for which the Potency result is “inactive”.

In the case of `Cn1nc2n(c1=O)CCN(S(=O)(=O)c1ccc(C#N)cc1)CC2`, the Potency result was “inactive”.

Consider `COc1ccc(C(=O)Nc2cccc(-c3nnc4n3CCCC4)c2)cc1`, for which the Potency result was “inactive”.

`C=CCNC(=O)N[C@H]1C[C@@H](C(=O)N[C@H](Cc2c[nH]c3ccccc23)C(N)=O)N(C(=O)C=C(C)C)C1`: the Potency entry was “inactive”.

With `COCC(=O)Nc1ccc([C@@H](O)[C@H]2COCC(=O)N2Cc2ccc(C(F)(F)F)cc2)cc1`, the Potency result was “inactive”.

As for `Cc1cnc(CCNS(=O)(=O)Cc2ccccc2F)n1Cc1ccccc1`, the Potency result was “inactive”.

In the case of `O=C(c1ccsc1)N1CCCCCC1c1nnc(-c2ccccc2)o1` (centres undefined), the Potency entry is “inactive”.

As for `Cc1ccccc1NC(=O)CN1C(=O)NC(c2ccccc2Cl)C2=C1COC2=O` (centres undefined), the Potency result is “inactive”.

On to `Cc1nc(N2CCC(NCCNc3ccncc3C)CC2)c2ccsc2n1`, for which the Potency is 44.7 µM (active).

Regarding `COc1ccc(C(=O)NCc2nnc3cc(-c4nc(C)no4)ccn23)cc1`, the Potency result was “inactive”.

In the case of `CC1=C[C@@H](CNC2CC2)[C@H](C(C)C)C[C@H]1Cc1nnc(-c2ccc(C)cc2)o1`, the Potency was 39.8 µM (active).

In the case of `Cc1ccccc1NC(=O)Nc1ccnn1C1CCN(C(=O)CCN)CC1`, the Potency result was “inactive”.

Consider `COCC(=O)NC[C@@H]1C=C(C)[C@H](CC(=O)Nc2ccccn2)C[C@H]1C(C)C`, for which the Potency entry was “inactive”.

In the case of `O=C1Nc2ccc(-c3ccsc3)cc2C(=O)N2CC[C@H](NS(=O)(=O)c3cccs3)[C@@H]12`, the Potency result is “inactive”.

For `CC(C)c1ccc(N2C(=O)N[C@@H]3CCN(C(=O)c4ccc(C(C)(C)C)cc4)[C@@H]3C2=O)cc1`, the Potency was 70.8 µM (active).

Turning to `COc1cc(F)ccc1-c1ccnc2nc(C(C)C)nn12`, the Potency result is “inactive”.

In the case of `COc1ncccc1CNC[C@H]1COCc2nc3cc(C(F)(F)F)ccc3n21`, the Potency result was “inactive”.

For the compound `CCc1nc2c(c(-c3ccc(OC)cc3)n1)CCN(CC1CCCCC1)CC2`, the Potency result is “inactive”.

As to `CN1CCC(N2CC[C@H](c3nc4ccccc4s3)C2)CC1`, the Potency was 35.5 µM (active).

As to `Clc1ccc(-c2nnc3n2CCN(Cc2cccc4ccccc24)C3)cc1`, the Potency entry is “inactive”.

`COCC(=O)NC1CCC12CCN(C(=O)Nc1ccccc1)CC2` (centres undefined): the Potency entry was “inactive”.

Regarding `Cc1nc(N2CCC(NC(=O)C(C)Oc3ccccc3)CC2)cc(C(F)(F)F)n1` (centres undefined), the Potency result was “inactive”.

Consider `Cc1cccc(CC(=O)N2C[C@@H](CO)[C@H](c3ccccn3)C2)c1`, for which the Potency result is “inactive”.

Turning to `CC1=C[C@@H](CN2CCN(CCO)CC2)[C@H](C(C)C)C[C@H]1Cc1nnc(-c2ccc(C)cc2)o1`, the Potency was 39.8 µM (active).

On to `CC(C)N1CC2(C1)C(=O)N(Cc1cccc(Cl)c1)C(=O)[C@@H]1C[C@@H](O)CN12`, for which the Potency entry is “inactive”.

As to `COCc1cccc(-c2n[nH]c3c2CC(=O)N(c2ccccc2)C3)c1`, the Potency entry was “inactive”.

For the compound `O=C(NCc1ccc(F)cc1)C1COC2(CCCCC2)N1C(=O)c1ccccc1` (centres undefined), the Potency result was “inactive”.

`COCCn1ncc(N2CCCC(CC(=O)NCc3cccc(C)c3)C2)cc1=O` (centres undefined): the Potency entry was “inactive”.

Turning to `Cn1ncc2c(C(=O)NCc3ccc(F)cc3)cc(-c3cccc(C(F)(F)F)c3)nc21`, the Potency entry was “inactive”.

As to `O=C(Nc1cccc(Cl)c1)c1cnc2c(c1)N(C(=O)CCc1ccccc1)CCC2`, the Potency result is “inactive”.

Turning to `CN(C)CCNC(=O)C[C@@H]1c2nc(NC(=O)c3ccc(C(C)(C)C)cc3)sc2C[C@@H]2[C@](C)(CO)[C@H](O)CC[C@]21C`, the Potency was 25.1 µM (active).

Take `COc1ccc(C(=O)N2CCCN(C(=O)C3CC3)C(c3ccccc3)CC(=O)NCC2)cn1` (centres undefined): the Potency entry was “inactive”.

With `CC1(C)[C@H](Cc2cc(CC3CCCCC3)on2)C[C@@H]1NC(=O)C1CCC1`, the Potency is 39.8 µM (active).

For the compound `COCCC1(NC(=O)C2CCOCC2)CCN(C(=O)C2COc3ccccc3O2)CC1` (centres undefined), the Potency result was “inactive”.

Regarding `COCCOCc1nc(C2CCN(C(=O)c3ccncc3)CC2)no1`, the Potency entry was “inactive”.
